The source of these data is PubChem BioAssay (EPA / NIEHS).

A word on the AC50: it is the concentration at which the activity in the assay is half-maximal.

Conditions in all cases: mRNA level, 48 h; actives raise or lower the signal
Read-out in assay [1]: Tumor necrosis factor receptor superfamily member 6 (Homo sapiens) (UniProt P25445)
The experiment in a line: LTEA_HepaRG_FAS: Life Technologies and Expression Analysis (LTEA) Assay for Fas cell surface death receptor (FAS) using HepaRG (AID 2283447). The method in brief: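 FAS transcript level was measured by TaqMan qRT-PCR against three housekeeping genes after 48 h chemical exposure. Cells were HepaRG, 0.5% DMSO vehicle, with a top concentration of 100 uM and half-log dilutions over eight points, in duplicate.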

Read-out in assay [2]: Cyclin D2 (CCND2), CCND2 (gene 894)
Description: LTEA_HepaRG_CCND2: Life Technologies and Expression Analysis (LTEA) Assay for Cyclin D2 (CCND2) using HepaRG (AID 2283449). The method in brief: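 CCND2 transcript levels, quantified by qRT-PCR and normalised to three housekeeping genes, were fitted bidirectionally against 0.5% DMSO. HepaRG cultures were dosed 48 h in duplicate with an 8-point half-log series up to 100 uM.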

Read-out in assay [3]: flavin-containing dimethylaniline monooxygenases 3 (FMO3), FMO3 (gene 2328)
Description: LTEA_HepaRG_FMO3: Life Technologies and Expression Analysis (LTEA) Assay for flavin-containing dimethylaniline monooxygenases 3 (FMO3) using HepaRG (AID 2283453). The method in brief: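 Eight-point concentration-response in serum-free HepaRG cultures (top 100 uM, 0.5% DMSO, 48 h). Read-out: FMO3 mRNA level normalized to three endogenous control genes, fitted bidirectionally versus vehicle.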

Read-out in assay [4]: Cytochrome P450 (CYP1A1), CYP1A1 (gene 1543)
The experiment in a line: LTEA_HepaRG_CYP1A1: Life Technologies and Expression Analysis (LTEA) Assay for Cytochrome P450 (CYP1A1) using HepaRG (AID 2283454). The method in brief: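 Differentiated human HepaRG cells, after 48 h plating, exposed in duplicate for 48 h in serum-free induction medium to 8 half-log concentrations up to 100 uM in 0.5% DMSO. CYP1A1 mRNA by qRT-PCR, normalized to ACTB/GAPDH/POLR2A; bidirectional fit versus DMSO.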

Read-out in assay [5]: CFLAR gene, CFLAR (gene 8837)
Description: LTEA_HepaRG_CFLAR: Life Technologies and Expression Analysis (LTEA) Assay for CFLAR gene using HepaRG (AID 2283455). The method in brief:
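Transcript level by qRT-PCR (normalized to ACTB, GAPDH and POLR2A) after 48 h chemical exposure of HepaRG cells, top concentration 100 uM with half-log steps, 0.5% DMSO vehicle, duplicates; fitted bidirectionally against DMSO baseline.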

Read-out in assay [6]: Forkhead box O1 (FOXO1), FOXO1 (gene 2308)
The experiment in a line: LTEA_HepaRG_FOXO1: Life Technologies and Expression Analysis (LTEA) Assay for Forkhead box O1 (FOXO1) using HepaRG (AID 2283456). The method in brief: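 FOXO1 transcript quantified by qRT-PCR after 48 h chemical exposure (top 100 uM, half-log steps, 0.5% DMSO) of HepaRG cells, housekeeping-normalized (ACTB/GAPDH/POLR2A). Changes fitted in both directions relative to vehicle.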

Read-out in assay [7]: growth arrest and DNA damage 45 (GADD45A), GADD45A (gene 1647)
The experiment in a line: LTEA_HepaRG_GADD45A: Life Technologies and Expression Analysis (LTEA) Assay for growth arrest and DNA damage 45 (GADD45A) using HepaRG (AID 2283458). The method in brief:
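HepaRG, 48 h exposure, 8 conc. (top 100 uM, half-log steps), 0.5% DMSO vehicle, duplicates. Read-out: qRT-PCR mRNA level, housekeeping-normalized (ACTB/GAPDH/POLR2A). Curves fit bidirectionally vs DMSO baseline.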

Read-out in assay [8]: Forkhead box O3 (FOXO3), FOXO3 (gene 2309)
Description: LTEA_HepaRG_FOXO3: Life Technologies and Expression Analysis (LTEA) Assay for Forkhead box O3 (FOXO3) using HepaRG (AID 2283459). The method in brief:
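FOXO3 transcript measured by qRT-PCR (normalized to ACTB, GAPDH, POLR2A) after 48 h exposure of HepaRG cells in serum-free induction medium. Duplicates, eight half-log concentrations up to 100 uM, 0.5% DMSO; gain or loss fitted against DMSO.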

Read-out in assay [9]: ABC Transporter (ABCB1), ABCB1 (gene 5243)
Description: LTEA_HepaRG_ABCB1: Life Technologies and Expression Analysis (LTEA) Assay for ABC Transporter (ABCB1) using HepaRG (AID 2283460). The method in brief:
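ABCB1 transcript level measured by TaqMan qRT-PCR against three housekeeping genes after 48 h chemical exposure of differentiated HepaRG cells. Top concentration 100 uM, half-log steps, eight points, 0.5% DMSO vehicle; bidirectional fit relative to DMSO.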

Read-out in assay [10]: growth arrest and DNA damage 45 (GADD45B), GADD45B (gene 4616)
Description: LTEA_HepaRG_GADD45B: Life Technologies and Expression Analysis (LTEA) Assay for growth arrest and DNA damage 45 (GADD45B) using HepaRG (AID 2283461). The method in brief: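 Differentiated human HepaRG cells in serum-free induction medium exposed 48 h in duplicate to eight concentrations, top 100 uM, half-log steps, 0.5% DMSO. GADD45B mRNA by TaqMan qRT-PCR, normalized to ACTB, GAPDH, POLR2A; bidirectional fit versus DMSO.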

Read-out in assay [11]: ABC Transporter (ABCC3), ABCC3 (gene 8714)
The experiment in a line: LTEA_HepaRG_ABCC3: Life Technologies and Expression Analysis (LTEA) Assay for ABC Transporter (ABCC3) using HepaRG (AID 2283462). The method in brief:
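Differentiated human HepaRG cells exposed 48 h in serum-free induction medium, 0.5% DMSO vehicle, 8-point half-log series to 100 uM in duplicate. ABCC3 mRNA by qRT-PCR, normalised to ACTB, GAPDH, POLR2A; bidirectional fit vs DMSO.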

Read-out in assay [12]: ABC Transporter (ABCB11), ABCB11 (gene 8647)
The experiment in a line: LTEA_HepaRG_ABCB11: Life Technologies and Expression Analysis (LTEA) Assay for ABC Transporter (ABCB11) using HepaRG (AID 2283463). The method in brief:
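ABCB11 transcript levels quantified by TaqMan qRT-PCR against three housekeeping genes after 48 h chemical exposure of HepaRG cultures. Concentrations up to 100 uM in half-log steps, 0.5% DMSO vehicle; both induction and suppression scored.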

Read-out in assay [13]: ABC Transporter (ABCC2), ABCC2 (gene 1244)
Description: LTEA_HepaRG_ABCC2: Life Technologies and Expression Analysis (LTEA) Assay for ABC Transporter (ABCC2) using HepaRG (AID 2283464). The method in brief: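 Differentiated HepaRG cells in serum-free induction medium exposed 48 h to eight half-log concentrations up to 100 uM, 0.5% DMSO, in duplicate. ABCC2 mRNA measured by qRT-PCR (TaqMan, Fluidigm), normalized to ACTB, GAPDH and POLR2A. Fitted in both directions against DMSO.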

Read-out in assay [14]: Broad substrate specificity ATP-binding cassette transporter ABCG2 (Homo sapiens) (UniProt Q9UNQ0)
The experiment in a line: LTEA_HepaRG_ABCG2: Life Technologies and Expression Analysis (LTEA) Assay for ABC Transporter (ABCG2) using HepaRG (AID 2283465). The method in brief: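 ABCG2 transcript was quantified by TaqMan qRT-PCR against three housekeeping genes in HepaRG cells. Cells were treated in duplicate for 48 h across an 8-point half-log series up to 100 uM, with 0.5% DMSO vehicle. Gain or loss versus DMSO was fit.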

Read-out in assay [15]: ATP-citrate lyase (ACLY), ACLY (gene 47)
The experiment in a line: LTEA_HepaRG_ACLY: Life Technologies and Expression Analysis (LTEA) Assay for ATP-citrate lyase (ACLY) using HepaRG (AID 2283466). The method in brief:
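ACLY mRNA quantified by qRT-PCR on Fluidigm arrays against three housekeeping genes, after 48 h chemical treatment of HepaRG cells (top concentration 100 uM, half-log steps, 0.5% DMSO vehicle). Up- or down-regulation fitted relative to DMSO.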

Read-out in assay [16]: Peroxisomal acyl-coenzyme A oxidase 1 (ACOX1) gene, ACOX1 (gene 51)
The experiment in a line: LTEA_HepaRG_ACOX1: Life Technologies and Expression Analysis (LTEA) Assay for Peroxisomal acyl-coenzyme A oxidase 1 (ACOX1) gene using HepaRG (AID 2283467). The method in brief:
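ACOX1 transcript levels were quantified by TaqMan qRT-PCR against three housekeeping genes after 48 h chemical exposure of differentiated human HepaRG cells. Exposure used eight half-log steps topping at 100 uM, 0.5% DMSO vehicle, in duplicate. Bidirectional curve fits were made relative to DMSO.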

Read-out in assay [17]: Alkaline Phosphatase, Placental (ALPP) gene, ALPP (gene 250)
The experiment in a line: LTEA_HepaRG_ALPP: Life Technologies and Expression Analysis (LTEA) Assay for Alkaline Phosphatase, Placental (ALPP) gene using HepaRG (AID 2283468). The method in brief: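 HepaRG cells plated 48 h, then exposed in duplicate for 48 h in serum-free induction medium to 8-point half-log series from 100 uM in 0.5% DMSO. ALPP mRNA by TaqMan qRT-PCR, normalized to ACTB/GAPDH/POLR2A; bidirectional fit versus DMSO.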

Read-out in assay [18]: Bcl-2 (BAD) gene, BAD (gene 572)
The experiment in a line: LTEA_HepaRG_BAD: Life Technologies and Expression Analysis (LTEA) Assay for Bcl-2 (BAD) gene using HepaRG (AID 2283469). The method in brief: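 Read-out: qRT-PCR of BAD mRNA, normalized to three housekeeping genes. Human HepaRG cultures got 48 h chemical exposure in 0.5% DMSO, duplicate eight-point half-log series topping at 100 uM. Gain or loss of signal fitted versus DMSO vehicle.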

Read-out in assay [19]: Bcl-2 (BAX) gene, BAX (gene 581)
Description: LTEA_HepaRG_BAX: Life Technologies and Expression Analysis (LTEA) Assay for Bcl-2 (BAX) gene using HepaRG (AID 2283470). The method in brief:
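qRT-PCR read-out of BAX mRNA, normalized to three housekeeping genes, after 48 h chemical exposure of human HepaRG cells in serum-free induction medium; eight-point half-log series, top 100 uM, 0.5% DMSO vehicle; bidirectional fit versus DMSO.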

Molecules are shown by their SMILES. The source made the active and inactive calls. How the source made its calls: active means hit-call score of the fitted dose curve at least 0.9, where 1 is the maximum; inactive means score below 0.9.

Broad substrate specificity ATP-binding cassette transporter ABCG2 (Homo sapiens), sequence (Q9UNQ0 whole entry, looked up): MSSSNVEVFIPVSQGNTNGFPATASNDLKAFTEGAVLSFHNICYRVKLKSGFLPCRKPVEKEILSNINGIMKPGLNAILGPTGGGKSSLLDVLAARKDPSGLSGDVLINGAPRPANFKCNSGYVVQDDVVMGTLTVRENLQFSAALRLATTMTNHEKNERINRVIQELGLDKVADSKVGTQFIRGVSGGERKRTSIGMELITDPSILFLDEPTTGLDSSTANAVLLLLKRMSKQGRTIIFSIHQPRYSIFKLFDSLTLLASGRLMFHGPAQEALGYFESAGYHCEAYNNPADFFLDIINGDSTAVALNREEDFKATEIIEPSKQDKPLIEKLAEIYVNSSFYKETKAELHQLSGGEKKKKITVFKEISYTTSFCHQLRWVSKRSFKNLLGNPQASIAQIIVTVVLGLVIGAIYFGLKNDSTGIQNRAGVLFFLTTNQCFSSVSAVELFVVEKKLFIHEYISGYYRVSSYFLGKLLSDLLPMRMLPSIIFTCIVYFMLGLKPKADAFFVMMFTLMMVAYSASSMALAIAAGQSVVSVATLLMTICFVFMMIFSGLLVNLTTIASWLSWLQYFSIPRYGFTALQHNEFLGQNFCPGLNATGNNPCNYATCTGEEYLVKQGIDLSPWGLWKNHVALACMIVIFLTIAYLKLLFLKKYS

For `CCOP(=S)(OCC)SCSP(=S)(OCC)OCC`, the result in assay [1], in [2], in assay [3], in [5], in assay [6] and in assay [8] was inactive. Moreover, the result in assay [9], in assay [11], in assay [12], in [14], in assay [16] and in assay [17] was inactive. In addition, the result in [18] and in assay [19] was inactive. The half-maximal activity concentration (AC50) was 33.1 µM (active) in [4]; 0.0566 µM (active) in assay [7]; 0.0743 µM (active) in assay [10]; 50 µM (active) in assay [13]; 78.7 µM (active) in assay [15].
For the molecule `ClC1(Cl)C2(Cl)C3(Cl)C4(Cl)C(Cl)(Cl)C5(Cl)C3(Cl)C1(Cl)C5(Cl)C24Cl` (stereo not given), the outcome in assay [1], in [2], in assay [3], in [5], in [6] and in [7] was inactive. The outcome in assay [8], in assay [9], in assay [10], in assay [11], in [12] and in [13] was inactive. The result in [14], in [16], in assay [17], in assay [18] and in assay [19] was inactive. The AC50 was 23.3 µM (active) in assay [4] and 5.15 µM (active) in assay [15].
For the molecule `Oc1cccc2cccnc12`, the call in assay [1], in assay [2], in [3], in assay [4], in assay [5] and in [6] was inactive. Also, the call in [7], in assay [8], in assay [9], in assay [10], in assay [11] and in assay [12] was inactive. The outcome in assay [13], in assay [14], in [15], in assay [16], in [17] and in assay [18] was inactive. In addition, the call in assay [19] was inactive.
Take `O=C(Nc1ccc2[nH]ccc2c1)c1cc2cc(F)ccc2n1Cc1cccc(F)c1`: the call in [1], in assay [5], in assay [6], in [8], in [10] and in assay [11] was inactive. Further, the call in [15] and in assay [18] was inactive. Besides, the AC50 in [3] was 26.3 µM (active); in [4], 91.7 µM (active); in assay [7], 20.7 µM (active); in assay [9], 90.3 µM (active); in [12], 38.1 µM (active); in assay [13] it was 78.2 µM (active). In addition, the AC50 in assay [14] was 32.2 µM (active); in assay [16] it was 63.1 µM (active); in [17], 14.4 µM (active); in assay [19], 19.2 µM (active).
